Experimental findings from PubChem BioAssay AID1259313 (Sanford-Burnham Center for Chemical Genomics, 2017) are described below.

The whole screen tested about 340,000 compounds, of which about 8,500 (2.5%) were called active. Only a selection was taken, and actives are over-represented in it overall. A number with no mark means an inactive call.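 How the source made its calls: active means melting temperature shift of at least 10% of the positive control shift, at one fixed dose; inactive means the rest.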

The subject of the test is Glutamate receptor ionotropic, NMDA 3A (GRIN3A) ligand-binding domain. Description: NR3A LBD thermal stabilization by compounds – biophysical, differential scanning fluorimetry, uHTS, primary screen (AID 1259313). To be noted: at 25 µM, active compounds read high, 0% = protein alone, 100% = glycine-bound protein.
`CCN(CC(=O)Nc1cc(Cl)ccc1C)C(=O)CSCc1ccccc1`: the Tm shift relative to glycine control was 3.04%.
Consider `Cc1ccc(C(=O)c2ccc(N3CCN(C)CC3)c([N+](=O)[O-])c2)cc1`, for which the Tm shift relative to glycine control is -4.39%.
For `O=C(NN=Cc1ccc([N+](=O)[O-])cc1)C1CC1` the value was -0.92%; for `N#CCCN(CCC#N)c1nnc(-c2ccccc2)s1`, 2.17%.
For `Cc1ccc(C(=O)Cn2cc([N+](=O)[O-])nc2C)cc1` the value was 2.36%; for `O=C1CC(NNc2ccccc2)C(=O)N1c1cccc(Cl)c1` (stereo unspecified), -0.68%.
On to `FC(F)(F)c1cccc(NC(=S)Nc2cccc(Cl)c2)c1`, for which the Tm shift relative to glycine control was 15.7% (active).
For `CC(NC(=O)COC(=O)c1cc(=O)[nH]c2ccccc12)c1ccccc1` (stereo unspecified) the value was -1%; for `COc1ccc2c(c1)C(=O)CC(c1ccccc1)O2` (stereo unspecified), -1.87%; for `CCCCn1c(N)c(N(CCC(C)C)C(=O)CC2OC(=O)c3ccccc32)c(=O)[nH]c1=O` (stereo unspecified), -1.19%.
For `CCCC1=Nc2cc(C(=O)NCc3ccco3)ccc2Sc2ccccc21` the value was -20.6%; for `COc1ccc(Br)cc1C(=O)Nc1cccc(C)c1C`, -2.13%; for `COc1cc(OC)cc(C(=O)N[C@H](C(=O)NNC(=O)c2ccc(Br)cc2)C(C)C)c1`, 13.6% (active).
To `COc1ccc(CCNC(=O)CSc2nnc3ccc(-c4ccncc4)nn23)cc1` belongs -0.92%.
As to `CN(Cc1ccccc1)C(=O)CCNC(=O)Cn1cnc2ccccc2c1=O`, the Tm shift relative to glycine control was 1.47%.
To `Cc1ccc2nc(/C(C#N)=C\c3ccc(OC(=O)c4cccs4)cc3)[nH]c2c1` belongs -1.46%; to `C/C(Cc1ccccc1)=N\NC(=O)CNC(=O)c1cccc(Br)c1`, -3.32%; to `Cc1cccc(Nc2nc(NCCO)nc(N3CCCC3)n2)c1`, -4.68%.
As for `COc1ccc(Oc2coc3cc(OC(=O)c4cncc(Br)c4)ccc3c2=O)cc1`, the Tm shift relative to glycine control was -4.3%.
For `CCc1cccc(CC)c1NC(=S)NCc1ccc2[nH]c(C)cc2c1` the value was -6.16%.
Take `CCC(=O)Nc1nc(C)c(C(=O)Nc2cccc(Cl)c2)s1`: the Tm shift relative to glycine control was 0.19%.
To `O=C(Nc1ccc(Cl)cc1)Nc1ccc(C(=O)N2CCOCC2)cc1` belongs 2.25%; to `Cc1cc(=O)oc2cc(OCC3CC(c4ccccc4Cl)=NO3)ccc12` (stereo unspecified), 11.5% (active).
Turning to `CCCC(C(=O)n1nc(C)cc1C)C(NS(=O)(=O)c1ccc(C)cc1)c1ccccc1` (stereo unspecified), the Tm shift relative to glycine control is -0.23%.
For `O=S(=O)(Cc1cc(Cl)nc(-c2cccnc2)n1)c1ccccc1` the value was 1.48%; for `COc1ccc(C(=O)N2CCCCC2C(=O)Nc2ccc(-n3nc(C)cc3C)cc2)o1` (stereo unspecified), 6.75%.
